This note sets out measurements from PubChem BioAssay AID1490 (National Center for Advancing Translational Sciences (NCATS), 2009).

Among all 310,000 compounds or so, about 11,000 (3.5%) were called active. Inconclusive results (about 4%) are left out. Calls follow the shape of the dose curve; as a rule, active = well fitted inhibition curve with a large enough effect; inconclusive = small, poorly fitted or top-dose-only effect, or another doubt; inactive = no such curve, though single readings can be large or run the other way. The full list was thinned out, with actives kept by preference.
Potency is read from the fitted curve at half-maximal effect.

This test has as its target 4'-phosphopantetheinyl transferase ffp (Bacillus subtilis) (UniProt Q9F4F7). The test can be described thus: qHTS Assay for Inhibitors of Bacillus subtilis Sfp phosphopantetheinyl transferase (PPTase).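 Also: the enzyme is Sfp with the accession as filed and its product quenches rhodamine fluorescence.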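 As to largest response in the series, negative = inhibition: 0% = enzyme reaction without inhibitor and -100% = no enzyme wells.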 The note with it: Biochemical Sfp PPTase activity. In short, it runs like this:
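Step 1, compound plus 15 nM Sfp-PPTase, 15 min, room temperature. Step 2, add rhodamine-CoA (5 uM) and BHQ-2-YbbR (12.5 uM). Step 3, read 525/598 nm fluorescence at 0 and 30 min.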
Background: In qHTS, concentration-response curves come from the screen itself.
As to `CCOC(=O)CC1=CC(=O)Nc2ccccc2N1`, the largest response in the series, negative = inhibition is -6.73% (inactive).

As to `Cc1ccc(Cn2cc(C(=O)NN)c(=O)c3ccc(F)cc32)cc1`, the largest response in the series, negative = inhibition was 10.7% (inactive).

Take `COc1ccc(CS(=O)/C(Cl)=C(/Cl)C(=O)Nc2ccc(OC)nc2)cc1` (configuration not stated): the Potency is 14.1 µM (active).

`COC(=O)CNC(c1ccccc1Cl)c1cc(Br)ccc1NC(=O)CCN1CCOCC1` (configuration not stated): the Potency was 56.2 µM (active).

`CC1(C)CC(=O)c2cnc3nc4ccccc4n3c2C1`: the Potency is 50.1 µM (active).

In the case of `COc1cc(/C=C2\SC(=O)NC2=O)ccc1OCc1ccc(Cl)nc1`, the largest response in the series, negative = inhibition was -9.24% (inactive).

For the compound `O=C(CCc1nnc(Cc2ccc3c(c2)OCO3)o1)NCCc1ccccc1Cl`, the largest response in the series, negative = inhibition is -0.572% (inactive).

Take `Cc1ccc(CSCCNC(=O)CN(c2ccc(F)cc2)S(C)(=O)=O)cc1`: the largest response in the series, negative = inhibition is 7.19% (inactive).

For `O=C(CSc1ncn[nH]1)NCc1ccc2c(c1)OCO2`, the largest response in the series, negative = inhibition is 9.23% (inactive).

Consider `CSc1nsc(SC)c1NC(=O)OC1CCCCC1`, for which the Potency is 56.2 µM (active).

Consider `N#Cc1ccsc1NC(=O)CN1CCN(S(=O)(=O)c2cc(Cl)ccc2Cl)CC1`, for which the largest response in the series, negative = inhibition was -21.5% (inactive).

Turning to `O=C(Oc1ccccc1C(=S)N1CCCCC1)c1cc([N+](=O)[O-])cc([N+](=O)[O-])c1`, the Potency was 31.6 µM (active).

On to `Cc1ccc(NC(=O)Cn2nnc(C(=O)NCc3ccco3)c2N)c(C)c1`, for which the largest response in the series, negative = inhibition is -4.99% (inactive).

`COc1cc(C2NC(=O)NC(c3ccccc3)=C2C(C)=O)c(Br)cc1OCC(N)=O` (configuration not stated): the largest response in the series, negative = inhibition was 18.5% (inactive).

Take `O=C(c1cccc(F)c1)N1CCN(c2ccc([N+](=O)[O-])c3cccnc23)CC1`: the largest response in the series, negative = inhibition was 1.54% (inactive).

`COc1ccc(-n2c(-c3ccc(OC)c(OC)c3)n[nH]c2=S)cc1`: the largest response in the series, negative = inhibition was -14.3% (inactive).

For the compound `CCCCC(CC)CNCc1cccn1CCN1CCOCC1` (configuration not stated), the largest response in the series, negative = inhibition was -12.1% (inactive).

Take `COc1ccccc1NC(=O)c1ccc2nc(N3C(=O)CCC3=O)sc2c1`: the largest response in the series, negative = inhibition is 10.7% (inactive).

As for `C=CCNC(=S)N/N=C/c1ccc(C)s1`, the largest response in the series, negative = inhibition is 10% (inactive).

Take `COc1ccc(Cl)cc1S(=O)(=O)N1CCN(CC(=O)C(C)(C)C)CC1`: the largest response in the series, negative = inhibition was 7.95% (inactive).

Regarding `COc1ccccc1-n1cn[nH]c1=S`, the largest response in the series, negative = inhibition is -24.2% (inactive).

Consider `CC(=O)Nc1ccc(NC(=O)COc2ccc(-c3ccccc3)cc2)cc1`, for which the largest response in the series, negative = inhibition is 13.3% (inactive).

As to `O=C(CCCC(=O)N1CCN(c2cccc(Cl)c2)CC1)c1ccccc1`, the largest response in the series, negative = inhibition was -3.1% (inactive).

On to `Cc1ccccc1-c1nnc(SCC(=O)NCc2ccc3c(c2)OCO3)n1C`, for which the largest response in the series, negative = inhibition is 4.47% (inactive).

Regarding `CN(CCC1CCOCC1)C(=O)CC1C(=O)NCCN1Cc1cccc(F)c1` (configuration not stated), the largest response in the series, negative = inhibition was 18.8% (inactive).

Turning to `COc1cc(C(=O)NCc2ccncc2)cc(Br)c1OCc1ccccc1`, the largest response in the series, negative = inhibition is 4.37% (inactive).

As to `Cc1ccc(C)c2[nH]c(=O)c(CCNC(=O)c3cccs3)cc12`, the largest response in the series, negative = inhibition was 6.07% (inactive).
